Laboratory results reported in PubChem BioAssay (NCI).
Compounds without any hit were thinned out: in the full panel of roughly 83,000, 20% have a hit.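 Cell lines were cultured in 96-well plates, exposed to a single compound concentration, and assessed for percent growth 48 hours later.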 Activity calls are given as the source filed them. How the source made its calls: active means growth percent below 10; inactive means the rest.

How the values were obtained:
Assay in all cases: NCI-60 one-dose screen, 48 h (100 = growth as untreated, 0 = no growth, -100 = all killed)
Conditions in all cases: 10 µM unless noted
EKVX NSCLC = system: EKVX NSCLC
SN12C renal = system: SN12C renal
UO-31 renal = system: UO-31 renal
TK-10 renal = system: TK-10 renal
ACHN renal = system: ACHN renal
CAKI-1 renal = system: CAKI-1 renal
A498 renal = system: A498 renal
CCRF-CEM leukemia = system: CCRF-CEM leukemia
MOLT-4 leukemia = system: MOLT-4 leukemia
SR leukemia = system: SR leukemia
RPMI-8226 leukemia = system: RPMI-8226 leukemia
OVCAR-8 ovarian = system: OVCAR-8 ovarian
OVCAR-5 ovarian = system: OVCAR-5 ovarian
OVCAR-4 ovarian = system: OVCAR-4 ovarian
SK-OV-3 ovarian = system: SK-OV-3 ovarian
IGROV1 ovarian = system: IGROV1 ovarian
OVCAR-3 ovarian = system: OVCAR-3 ovarian
NCI/ADR-RES ovarian = system: NCI/ADR-RES ovarian

Measured: growth

O=c1[nH]ccc2c(S(=O)(=O)N3CCCNCC3)cccc12
inactive: EKVX NSCLC 65.4% | SN12C renal 69.2% | UO-31 renal 40.6% | TK-10 renal 26% | ACHN renal 41.7% | CAKI-1 renal 55.5% | A498 renal 36.3% | CCRF-CEM leukemia 89.1% | MOLT-4 leukemia 84.9% | SR leukemia 83.3% | RPMI-8226 leukemia 106% | OVCAR-8 ovarian 90.4% | OVCAR-5 ovarian 62.9% | OVCAR-4 ovarian 89.5% | IGROV1 ovarian 31.2% | OVCAR-3 ovarian 60.7% | NCI/ADR-RES ovarian 75.4%
active: SK-OV-3 ovarian -0.289%

Cn1ccnc1C(=O)/C=C/c1ccc(CC(=O)Nc2ccc(C(F)(F)F)cc2)cc1
inactive: EKVX NSCLC 14.9% | UO-31 renal 22.1% | TK-10 renal 32.6% | ACHN renal 27.9% | CAKI-1 renal 33.5% | A498 renal 64.5% | OVCAR-5 ovarian 22.9% | OVCAR-4 ovarian 43.1% | SK-OV-3 ovarian 53.5%
active: SN12C renal 10% | CCRF-CEM leukemia 8.58% | MOLT-4 leukemia -7.88% | SR leukemia 1.17% | RPMI-8226 leukemia 3.07% | OVCAR-8 ovarian -25.8% | IGROV1 ovarian 9.94% | OVCAR-3 ovarian 9.48% | NCI/ADR-RES ovarian 6.64%

CC[C@@H]1C(=O)N(C)c2cnc(Nc3ccc(C(=O)NC4CCC(N5CCN(CC6CC6)CC5)CC4)cc3OC)nc2N1C(C)C (stereo partly drawn)
inactive: EKVX NSCLC 21.2% | TK-10 renal 19.9% | CAKI-1 renal 10.6% | OVCAR-5 ovarian 22.5% | OVCAR-4 ovarian 24.8% | NCI/ADR-RES ovarian 25.8%
active: SN12C renal 7.06% | UO-31 renal -52.3% | ACHN renal -3.77% | A498 renal -51.8% | CCRF-CEM leukemia 0.0303% | MOLT-4 leukemia -19.6% | SR leukemia -11.5% | RPMI-8226 leukemia -42.8% | OVCAR-8 ovarian 1.34% | SK-OV-3 ovarian -68.8% | IGROV1 ovarian -18.5% | OVCAR-3 ovarian -13.8%

Ic1ccccc1-c1ccccc1
inactive: EKVX NSCLC 120% | SN12C renal 101% | UO-31 renal 85.5% | TK-10 renal 106% | ACHN renal 109% | CAKI-1 renal 111% | A498 renal 89.8% | CCRF-CEM leukemia 90.1% | MOLT-4 leukemia 101% | SR leukemia 102% | RPMI-8226 leukemia 103% | OVCAR-8 ovarian 110% | OVCAR-5 ovarian 114% | OVCAR-4 ovarian 109% | SK-OV-3 ovarian 111% | IGROV1 ovarian 117% | OVCAR-3 ovarian 111% | NCI/ADR-RES ovarian 110%

COc1cc2c(cc1OCCCN1Cc3ccc(OCCCCC(=O)N4CCC(CCN5CCCC5)CC4)cc3C1)N=C(N)C21CCCC1
inactive: EKVX NSCLC 96.9% | SN12C renal 95.3% | UO-31 renal 93.7% | TK-10 renal 99.3% | ACHN renal 110% | CAKI-1 renal 93.9% | A498 renal 78.8% | CCRF-CEM leukemia 61.3% | MOLT-4 leukemia 44.8% | RPMI-8226 leukemia 62.6% | OVCAR-8 ovarian 97.9% | OVCAR-5 ovarian 102% | OVCAR-4 ovarian 77% | SK-OV-3 ovarian 71.7% | IGROV1 ovarian 83% | OVCAR-3 ovarian 99.2% | NCI/ADR-RES ovarian 107%
active: SR leukemia 1.87%

O=C(CNc1nc2ccccc2s1)Nc1ccc(-c2nc3ccccc3s2)cc1
inactive: EKVX NSCLC 110% | SN12C renal 103% | UO-31 renal 80.5% | TK-10 renal 96.7% | ACHN renal 107% | CAKI-1 renal 100% | A498 renal 93.8% | CCRF-CEM leukemia 111% | MOLT-4 leukemia 84.2% | SR leukemia 91.3% | RPMI-8226 leukemia 107% | OVCAR-8 ovarian 102% | OVCAR-5 ovarian 98.4% | OVCAR-4 ovarian 102% | SK-OV-3 ovarian 107% | IGROV1 ovarian 66.6% | OVCAR-3 ovarian 98% | NCI/ADR-RES ovarian 102%

COc1cccc(Nc2ncnn3ccc(CN4CC[C@@H](N)[C@H](O)C4)c23)c1
inactive: EKVX NSCLC 23.8% | SN12C renal 18.9% | CCRF-CEM leukemia 66.2% | MOLT-4 leukemia 17.6% | SR leukemia 20.1% | RPMI-8226 leukemia 65.7% | OVCAR-8 ovarian 27.5% | OVCAR-5 ovarian 25.5% | OVCAR-4 ovarian 61% | OVCAR-3 ovarian 44.1% | NCI/ADR-RES ovarian 19.4%
active: UO-31 renal -34.3% | TK-10 renal -35.3% | ACHN renal 2.8% | CAKI-1 renal -13.5% | A498 renal -38.1% | SK-OV-3 ovarian -41.4% | IGROV1 ovarian -19%

Cn1c(=O)c(F)c(Nc2ccc(I)cc2F)c2c(=O)n(C[C@@H](O)CO)cnc21
inactive: EKVX NSCLC 46.6% | SN12C renal 40.1% | UO-31 renal 22.8% | TK-10 renal 41.2% | ACHN renal 50.7% | CAKI-1 renal 41.7% | CCRF-CEM leukemia 66.8% | MOLT-4 leukemia 73.7% | SR leukemia 52.4% | RPMI-8226 leukemia 61.2% | OVCAR-8 ovarian 43.9% | OVCAR-4 ovarian 55.8% | SK-OV-3 ovarian 44.8% | IGROV1 ovarian 10.5% | OVCAR-3 ovarian 86.9% | NCI/ADR-RES ovarian 60.6%
active: A498 renal -30.7% | OVCAR-5 ovarian 6.95%

C[C@@H](Oc1cc(C(=O)Nc2ccc(C(=O)N3CCN(C)CC3)cc2)nnc1N)c1c(Cl)ccc(F)c1Cl
active: SR leukemia 0.634%
inactive: EKVX NSCLC 72.5% | SN12C renal 64.5% | UO-31 renal 48.4% | TK-10 renal 79.4% | ACHN renal 91.8% | CAKI-1 renal 75.5% | A498 renal 65% | CCRF-CEM leukemia 55.9% | MOLT-4 leukemia 34.8% | RPMI-8226 leukemia 36.7% | OVCAR-8 ovarian 63.1% | OVCAR-5 ovarian 75.3% | OVCAR-4 ovarian 78.2% | SK-OV-3 ovarian 66.9% | IGROV1 ovarian 86% | OVCAR-3 ovarian 91.6% | NCI/ADR-RES ovarian 76.5%

Cc1ccc(NC(=O)c2ccc(CN3CC[C@H](N(C)C)C3)c(C(F)(F)F)c2)cc1Nc1nccc(-c2cncnc2)n1
inactive: EKVX NSCLC 15.3% | OVCAR-5 ovarian 15.3% | SK-OV-3 ovarian 38.6% | NCI/ADR-RES ovarian 24.9%
active: SN12C renal -32.6% | UO-31 renal -61.3% | TK-10 renal -30.1% | ACHN renal 1.22% | CAKI-1 renal 6.85% | A498 renal -59.9% | CCRF-CEM leukemia 4.61% | MOLT-4 leukemia -4.64% | SR leukemia -7.54% | RPMI-8226 leukemia -9.27% | OVCAR-8 ovarian 3.4% | OVCAR-4 ovarian -4.76% | IGROV1 ovarian 0.261% | OVCAR-3 ovarian -6.36%

COc1ccc(Br)cc1NC(=O)Nc1cccc2c1ccn2Cc1ccnc(N)c1
active: UO-31 renal 9.39% | A498 renal -2.46% | MOLT-4 leukemia 8.16% | SR leukemia 7.97%
inactive: EKVX NSCLC 31.3% | SN12C renal 40.9% | TK-10 renal 22.1% | ACHN renal 24.1% | CAKI-1 renal 15% | CCRF-CEM leukemia 27.3% | RPMI-8226 leukemia 15.2% | OVCAR-8 ovarian 21.2% | OVCAR-5 ovarian 47.8% | OVCAR-4 ovarian 38.8% | SK-OV-3 ovarian 26.7% | IGROV1 ovarian 36.3% | OVCAR-3 ovarian 67.4% | NCI/ADR-RES ovarian 31.1%

O=C1NC(=O)/C(=C/c2ccc3nccc(-c4ccncc4)c3c2)S1
active: EKVX NSCLC -16.9% | SN12C renal -5.67% | UO-31 renal -37.7% | TK-10 renal -68.8% | ACHN renal -21.2% | CAKI-1 renal -40.2% | A498 renal -77.1% | CCRF-CEM leukemia 0.0384% | MOLT-4 leukemia -8.29% | SR leukemia -26.5% | RPMI-8226 leukemia -16.5% | OVCAR-8 ovarian -18.8% | OVCAR-5 ovarian -30.1% | OVCAR-4 ovarian -22.7% | SK-OV-3 ovarian -60.3% | IGROV1 ovarian -60.1% | OVCAR-3 ovarian -30.4% | NCI/ADR-RES ovarian -14.6%

CCCS(=O)(=O)Nc1ccc(F)c(C(=O)c2c[nH]c3ncc(-c4ccc(Cl)cc4)cc23)c1F
inactive: EKVX NSCLC 43.1% | SN12C renal 49.6% | UO-31 renal 19.5% | TK-10 renal 23.8% | ACHN renal 24.4% | CAKI-1 renal 12.1% | CCRF-CEM leukemia 26.9% | MOLT-4 leukemia 15.6% | SR leukemia 15.3% | RPMI-8226 leukemia 29.2% | OVCAR-8 ovarian 32.1% | OVCAR-5 ovarian 49% | OVCAR-4 ovarian 49.3% | IGROV1 ovarian 22.1% | OVCAR-3 ovarian 65.4% | NCI/ADR-RES ovarian 48.9%
active: A498 renal -1.82% | SK-OV-3 ovarian -0.481%

Cn1cc(-c2[nH]c3cc(NC(=O)[C@H](N)C4CCCCC4)cc4c3c2C=NNC4=O)cn1
active: SN12C renal -11.5% | UO-31 renal -13.6% | ACHN renal 4.51% | CAKI-1 renal 9.72% | A498 renal -43.7% | CCRF-CEM leukemia -29.4% | MOLT-4 leukemia -36.8% | SR leukemia -15.7% | RPMI-8226 leukemia -18.1% | OVCAR-8 ovarian -29.5% | SK-OV-3 ovarian 6.78% | IGROV1 ovarian -27.4% | OVCAR-3 ovarian -13%
inactive: EKVX NSCLC 33.1% | TK-10 renal 17.1% | OVCAR-5 ovarian 13% | OVCAR-4 ovarian 20.9% | NCI/ADR-RES ovarian 49.7%

O=C(NOC[C@H](O)CO)c1ccc(F)c(F)c1Nc1ccc(I)cc1F
active: A498 renal -19.9% | OVCAR-5 ovarian 9.99%
inactive: EKVX NSCLC 57.6% | SN12C renal 49.5% | UO-31 renal 24.6% | TK-10 renal 41.4% | ACHN renal 47.6% | CAKI-1 renal 34.3% | CCRF-CEM leukemia 83.7% | MOLT-4 leukemia 66.6% | SR leukemia 45.7% | RPMI-8226 leukemia 59.7% | OVCAR-8 ovarian 43.5% | OVCAR-4 ovarian 62% | SK-OV-3 ovarian 46.3% | IGROV1 ovarian 14.1% | OVCAR-3 ovarian 95.1% | NCI/ADR-RES ovarian 59.2%

Cc1cnc(Nc2ccc(OCCN3CCCC3)cc2)nc1Nc1cccc(S(=O)(=O)NC(C)(C)C)c1
inactive: EKVX NSCLC 26.4% | SN12C renal 12.6% | OVCAR-4 ovarian 26.3% | OVCAR-3 ovarian 28.2% | NCI/ADR-RES ovarian 30.5%
active: UO-31 renal -96.3% | TK-10 renal -40% | ACHN renal -40.8% | CAKI-1 renal -88.3% | A498 renal -95.3% | CCRF-CEM leukemia 1.67% | MOLT-4 leukemia 1.26% | SR leukemia -11.4% | RPMI-8226 leukemia -33.8% | OVCAR-8 ovarian 3.89% | OVCAR-5 ovarian 7.41% | SK-OV-3 ovarian -86.8% | IGROV1 ovarian -11.8%
